PubChem BioAssay AID1159580 (chemical genetic matrix, 2015)
“And” between values parts separate entries of the source, which are not always exact repeats. Equal values may be shown once. Out of some 5,500 compounds screened, about 2,000 (36%) were called active. Roughly 18% stayed inconclusive and do not appear here. No stated cut-off is given here; in the data, active means normalized growth mostly below about 0.91 (no sharp cut-off); inconclusive means no clear call, values can overlap the other calls; inactive means mostly above about 0.92. The list shows a part of the results.

Test: chemical genetic growth profiling, strain panel (AID 1159580);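 further: tested at 20 µM; growth read once vehicle control cultures reached saturation at 30 °C; 1 = growth at the plate median or of vehicle wells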
Details: S. cerevisiae deletion strains, growth OD

Measured: normalized growth

CN(C)C(=O)Nc1ccc(Cl)c(Cl)c1
inactive: locus YAL013W, strain DEP1, stronger effect = lower value 0.992 | locus YAL021C, strain ccr4, stronger effect = lower value 0.964 | locus YAL026C, strain drs2, stronger effect = lower value 0.97 | locus YAL030W, strain snc1, stronger effect = lower value 0.987 | locus YBL061C, strain skt5, stronger effect = lower value 0.991 | locus YBR009C, strain hhf1, stronger effect = lower value 0.926 | locus YBR021W, strain FUR4, stronger effect = lower value 0.904 | locus YBR023C, strain chs3, stronger effect = lower value 0.983 | locus YBR171W, strain sec66, stronger effect = lower value 1.01 | locus YBR229C, strain ROT2, stronger effect = lower value 1 | locus YBR231C, strain swc5, stronger effect = lower value 1.01 | locus YBR279W, strain paf1, stronger effect = lower value 0.97 | locus YCL011C, strain gbp2, stronger effect = lower value 0.954 | locus YCL016C, strain dcc1, stronger effect = lower value 0.974 | locus YCL029C, strain bik1, stronger effect = lower value 1.01 | locus YCL061C, strain MRC1, stronger effect = lower value 0.958 | locus YCL069W, strain vba3, stronger effect = lower value 0.994 | locus YCR088W, strain abp1, stronger effect = lower value 0.991 | locus YDL005C, strain med2, stronger effect = lower value 1 | locus YDL035C, strain GPR1, stronger effect = lower value 0.983 | locus YDL040C, strain nat1, stronger effect = lower value 0.991 | locus YDL074C, strain BRE1, stronger effect = lower value 0.899 | locus YDL101C, strain DUN1, stronger effect = lower value 0.999 | locus YDL134C, strain PPH21, stronger effect = lower value 0.986 | locus YDL185W, strain tfp1, stronger effect = lower value 1.02 | locus YDL192W, strain arf1, stronger effect = lower value 1 | locus YDR001C, strain nth1, stronger effect = lower value 0.99 | locus YDR069C, strain doa4, stronger effect = lower value 0.987 | locus YDR101C, strain arx1, stronger effect = lower value 1 | locus YDR137W, strain rgp1, stronger effect = lower value 1.03 | locus YDR150W, strain NUM1, stronger effect = lower value 0.993 | locus YDR159W, strain sac3, stronger effect = lower value 0.989 | locus YDR162C, strain NBP2, stronger effect = lower value 0.948 | locus YDR195W, strain ref2 1.1 | locus YDR297W, strain sur2, stronger effect = lower value 0.98 | locus YDR318W, strain mcm21, stronger effect = lower value 0.994 | locus YDR334W, strain swr1, stronger effect = lower value 1.01 | locus YDR335W, strain msn5, stronger effect = lower value 0.994 | locus YDR388W, stronger effect = lower value 0.992 | locus YDR392W, strain spt3, stronger effect = lower value 0.888 | locus YDR502C, strain sam2, stronger effect = lower value 0.989 | locus YEL003W, strain gim4, stronger effect = lower value 0.997 | locus YEL037C, strain rad23, stronger effect = lower value 0.993 | locus YEL061C, strain CIN8 (second series), stronger effect = lower value 1.01 | locus YEL061C, strain CIN8, stronger effect = lower value 0.998 | locus YER015W, strain faa2, stronger effect = lower value 0.968 | locus YER016W, strain bim1, stronger effect = lower value 0.992 | locus YER110C, stronger effect = lower value 1.01 | locus YER111C, strain swi4, stronger effect = lower value 1.02 | locus YER155C, strain BEM2 (second series), stronger effect = lower value 0.944 | locus YER155C, strain BEM2, stronger effect = lower value 1.01 | locus YER167W, strain BCK2, stronger effect = lower value 1 | locus YFR010W, strain ubp6, stronger effect = lower value 0.994 | locus YGL078C, strain dbp3, stronger effect = lower value 1.01 | locus YGL086W, strain mad1, stronger effect = lower value 0.997 | locus YGL167C, strain pmr1, stronger effect = lower value 0.988 | locus YGL173C, strain kem1, stronger effect = lower value 0.993 | locus YGL227W, strain vid30, stronger effect = lower value 0.995 | locus YGL240W, strain doc1, stronger effect = lower value 0.967 | locus YGL248W, strain PDE1, stronger effect = lower value 0.987 | locus YGL253W, strain hxk2, stronger effect = lower value 0.951 | locus YGR078C, strain PAC10, stronger effect = lower value 0.982 | locus YGR135W, strain pre9, stronger effect = lower value 0.98 | locus YGR229C, strain SMI1, stronger effect = lower value 0.942 | locus YGR252W, strain gcn5, stronger effect = lower value 0.807 | locus YHR013C, strain ard1, stronger effect = lower value 0.995 | locus YHR027C, strain rpn1, stronger effect = lower value 1.02 | locus YHR030C, strain SLT2, stronger effect = lower value 1.01 and 0.992 | locus YHR079C, strain IRE1 (second series), stronger effect = lower value 0.992 | locus YHR079C, strain IRE1, stronger effect = lower value 0.985 | locus YHR094C, strain hxt1, stronger effect = lower value 1 | locus YHR129C, strain ARP1, stronger effect = lower value 0.984 | locus YHR142W, strain chs7, stronger effect = lower value 0.887 | locus YHR200W, strain rpn10, stronger effect = lower value 0.991 | locus YIL066C, strain RNR3, stronger effect = lower value 0.981 | locus YIL073C, strain SPO22, stronger effect = lower value 0.981 | locus YIL125W, strain kgd1, stronger effect = lower value 1 | locus YIR030C, strain dcg1, stronger effect = lower value 1 | locus YJL092W, strain hpr5, stronger effect = lower value 0.982 | locus YJL095W, strain BCK1 (second series), stronger effect = lower value 1 | locus YJL095W, strain BCK1, stronger effect = lower value 0.96 and 0.984 | locus YJL115W, strain asf1, stronger effect = lower value 1 | locus YJL129C, strain trk1, stronger effect = lower value 0.984 | locus YJL134W, strain LCB3, stronger effect = lower value 0.996 | locus YJL154C, strain vps35, stronger effect = lower value 0.997 | locus YJL164C, strain tpk1, stronger effect = lower value 0.952 | locus YJL166W, strain qcr8, stronger effect = lower value 0.976 | locus YJL168C, strain set2, stronger effect = lower value 1 | locus YJL187C, strain SWE1 (second series), stronger effect = lower value 0.999 | locus YJR043C, strain POL32, stronger effect = lower value 0.88 | locus YJR066W, strain TOR1, stronger effect = lower value 0.93
